Many of the other results were omitted from the sample, so hits are more common in it than they were.
IDE exosite inh: exo-site inhibitors of human IDE, primary screen, biochemical, fluorescence anisotropy, probe displacement | Insulin-degrading enzyme (Homo sapiens), P14735 | purified IDE, FL-6b probe fluorescence polarization; active compounds read low | z-score at 20 µM | 17,000 compounds, 6.3% hits | AID 1259349, 2017;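 active = z-score of -3 or lower, meaning strong loss of probe binding signal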;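 note: His-tagged human IDE residues 42-1019 made in E. coli with 30 nM FL-6b probe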
Target sequence (P14735 42-1019 limits assumed): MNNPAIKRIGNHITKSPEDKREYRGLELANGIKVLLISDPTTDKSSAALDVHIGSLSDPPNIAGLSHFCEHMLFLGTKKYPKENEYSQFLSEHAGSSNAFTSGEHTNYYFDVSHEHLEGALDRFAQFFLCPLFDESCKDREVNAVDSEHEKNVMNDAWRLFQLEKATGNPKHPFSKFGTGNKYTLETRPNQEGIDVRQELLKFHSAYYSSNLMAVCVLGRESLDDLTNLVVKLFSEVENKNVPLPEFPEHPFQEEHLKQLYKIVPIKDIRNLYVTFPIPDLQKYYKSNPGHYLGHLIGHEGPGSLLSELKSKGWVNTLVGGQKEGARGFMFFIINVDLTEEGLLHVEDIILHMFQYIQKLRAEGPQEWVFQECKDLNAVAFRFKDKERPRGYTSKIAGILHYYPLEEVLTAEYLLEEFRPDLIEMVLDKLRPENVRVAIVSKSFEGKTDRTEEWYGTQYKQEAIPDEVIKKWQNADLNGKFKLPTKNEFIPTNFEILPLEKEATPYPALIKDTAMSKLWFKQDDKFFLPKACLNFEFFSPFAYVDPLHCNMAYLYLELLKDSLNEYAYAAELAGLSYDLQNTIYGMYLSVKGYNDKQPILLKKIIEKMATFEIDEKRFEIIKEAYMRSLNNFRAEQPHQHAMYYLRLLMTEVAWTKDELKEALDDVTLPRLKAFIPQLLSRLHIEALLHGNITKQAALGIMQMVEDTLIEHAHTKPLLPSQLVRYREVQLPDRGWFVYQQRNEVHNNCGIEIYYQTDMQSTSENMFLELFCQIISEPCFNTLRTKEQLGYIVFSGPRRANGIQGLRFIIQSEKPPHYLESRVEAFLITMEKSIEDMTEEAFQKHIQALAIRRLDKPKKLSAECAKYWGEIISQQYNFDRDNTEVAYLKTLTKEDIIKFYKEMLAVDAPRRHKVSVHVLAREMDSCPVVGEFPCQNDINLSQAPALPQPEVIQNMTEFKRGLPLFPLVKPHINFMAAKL
The depositor's hits bear a star.

SMILES	IDE exosite inh
COc1ccccc1NC(=O)C[C@H]1CC[C@H]2[C@@H](COc3ccc(NS(C)(=O)=O)cc3C(=O)N2C)O1	-6.1*
COc1cccc(-c2ccc([C@@H]3[C@H]4CN(C(=O)C5CC5)CC(=O)N4[C@H]3CO)cc2)c1	-10.5*
O=S(=O)(NC[C@@H]1[C@@H](c2ccccc2)[C@@H](CO)N1CC1CC1)c1ccccc1	0.85
O=C(c1ccccn1)N1C[C@H]2[C@@H](c3ccccc31)[C@@H](CO)N2C(=O)C1CCCCC1	1.87
O=C(Nc1cc(F)ccc1F)N1CCCCN2[C@H](CO)[C@@H](c3ccc(-c4cncnc4)cc3)[C@@H]2C1	-0.818
CN(C)CC#Cc1ccc([C@H]2[C@@H](CO)N3C(=O)CN(C(=O)c4cccnc4)C[C@H]23)cc1	2.26
Cc1cccc(S(=O)(=O)N2CCCCN3[C@H](C2)[C@@H](c2ccc(C#CC(C)C)cc2)[C@@H]3CO)c1	2.11
C/C=C/c1ccc([C@H]2[C@@H](CO)N[C@@H]2CNC(=O)Cc2ccccc2)cc1	0.743
CC(=O)NC[C@@H]1[C@@H](c2ccccc2)[C@H](CO)N1C(=O)Cc1cccnc1	5.54
O=C(C1CCCC1)N1CC(=O)N2[C@H](CO)[C@@H](c3ccc(C#CC4CCCC4)cc3)[C@H]2C1	1.08
CN1C(=O)c2cc(NC(=O)Cc3cccs3)ccc2OC[C@@H]2O[C@@H](CC(=O)NCC3CCCCC3)CC[C@H]21	-0.117
O=C(Nc1cccc(F)c1)N1CC(=O)N2[C@H](CO)[C@H](c3ccc(C#CCC4CCCC4)cc3)[C@@H]2C1	2.86
O=C(c1ccncc1)N1CC(=O)N2[C@H](C1)[C@H](c1ccc(C#CCC3CCCC3)cc1)[C@@H]2CO	3.56
O=C(NC1CCCC1)N1CC(=O)N2[C@H](CO)[C@H](c3ccc(-c4cccnc4)cc3)[C@@H]2C1	-3.37*
O=C(C[C@H]1CC[C@@H](NC(=O)c2ccc(F)cc2)[C@H](CO)O1)NCCc1ccccc1	3.6
O=C(C1CCCCC1)N1CC(=O)N2[C@H](C1)[C@@H](c1ccc(C#Cc3cccc(F)c3)cc1)[C@@H]2CO	-0.0895
O=C(C1CCOCC1)N1CC(=O)N2[C@@H](CO)[C@@H](c3ccc(C#CC4CCCCC4)cc3)[C@@H]2C1	0.432
O=C(Cc1ccncc1)N1CC[C@@H]2[C@H](CO)Nc3ccc(-c4ccccc4F)cc3[C@@H]21	-0.735
CCC(=O)N1[C@@H](CO)[C@H](c2ccccc2)C12CN(C(=O)c1ccc3c(c1)OCO3)C2	0.259
N#Cc1ccc(-c2ccc([C@H]3[C@@H](CO)N4C(=O)CN(C(=O)C5CCCCC5)C[C@@H]34)cc2)cc1	3.98
OC[C@@H]1[C@@H](c2ccc(/C=C/c3ccccc3)cc2)[C@@H]2CN(Cc3ccncc3)CCCCN12	-4.98*
COCC(=O)Nc1ccc2c(c1)C(=O)N(C)[C@@H]1CC[C@@H](CC(=O)NC3Cc4ccccc4C3)O[C@@H]1CO2	-1.84
O=C(CC1CC1)N1CC(=O)N2[C@@H](CO)[C@H](c3ccc(-c4cccnc4)cc3)[C@@H]2C1	2.91
O=C(Cc1cccnc1)N1CC(=O)N2[C@H](CO)[C@H](c3ccc(/C=C/c4ccccc4)cc3)[C@@H]2C1	-5.08*
Cc1ccccc1-c1ccc([C@@H]2[C@H]3CN(C(=O)c4ccncc4)CC(=O)N3[C@H]2CO)cc1	-13.6*
SMILES	IDE exosite inh
O=C(c1cccc(F)c1)N1CC(=O)N2[C@H](C1)[C@H](c1ccc(C#Cc3ccc(F)cc3)cc1)[C@@H]2CO	1.49
OC[C@@H]1[C@@H](c2ccc(C#Cc3ccccc3)cc2)[C@H]2CN(Cc3cncnc3)CCCCN12	0.194
O=C(C1CCOCC1)N1CC(=O)N2[C@@H](CO)[C@H](c3ccc(-c4ccccc4F)cc3)[C@@H]2C1	-1.05
O=C(c1cnccn1)N1CC(=O)N2[C@H](CO)[C@H](c3ccc(/C=C/c4ccccc4)cc3)[C@@H]2C1	-5.34*
CCCC#Cc1ccc([C@H]2[C@H](CO)N3CCCCN(Cc4cccnc4)C[C@@H]23)cc1	0.395
CCCNC(=O)N1CC(=O)N2[C@H](CO)[C@@H](c3ccc(C#Cc4cccc(OC)c4)cc3)[C@H]2C1	0.0101
OC[C@H]1[C@H](c2ccc(C#Cc3ccccc3)cc2)[C@@H]2CN(CC3CCOCC3)CCCCN12	-3.58*
CCc1cnc(N2[C@H](C#N)[C@@H](c3ccccc3C3=CCCC3)[C@@H]2CO)s1	3.07
NCC[C@@H]1CC[C@@H](NS(=O)(=O)c2ccc(Cl)cc2)[C@@H](CO)O1	2.86
Cn1cnc(S(=O)(=O)N2CCCCN3[C@H](CO)[C@H](c4ccc(C5=CCCCC5)cc4)[C@@H]3C2)c1	-0.735
CCCNC(=O)N1CC(=O)N2[C@H](CO)[C@H](c3ccc(C#Cc4ccccc4)cc3)[C@@H]2C1	-9.58*
O=C(C1CCCCC1)N1CC(=O)N2[C@@H](CO)[C@@H](c3ccc(-c4ccccc4F)cc3)[C@@H]2C1	-1.39
COc1ccccc1-c1ccccc1[C@H]1[C@@H](CO)N(C(=O)CN(C)C)[C@H]1C#N	0.748
COc1cccc(C(=O)Nc2ccc3c(c2)C(=O)N(C)[C@H]2CC[C@@H](CC(=O)N[C@@H](C)c4ccccc4)O[C@H]2CO3)c1	-3.32*
C[C@@H]1CN([C@H](C)CO)S(=O)(=O)c2ccc(C#Cc3ccccc3F)cc2O[C@H]1CN(C)C(=O)Cc1cccnc1	0.961
OC[C@H]1[C@@H](c2ccc(/C=C/c3ccccc3)cc2)[C@H]2CN(Cc3ccncc3)CCCCN21	-5.74*
CC(C)(O)C#Cc1ccc([C@@H]2[C@@H](CO)N3CCCCN(C(=O)c4cccnc4)C[C@H]23)cc1	3.5
C[C@H](CO)N1C[C@H](C)[C@@H](CN(C)C)Oc2ccc(NS(C)(=O)=O)cc2C1=O	0.553
COc1ccc(-c2ccc([C@H]3[C@@H](C#N)N(C(=O)NC(C)C)[C@@H]3CO)cc2)cc1	-1.34
CC(=O)N1[C@H](CO)[C@@H](c2ccccc2)[C@H]1CN(C(=O)c1ccccc1)C(C)C	1.07
O=C(Nc1ccccc1F)N1CC(=O)N2[C@H](CO)[C@H](c3ccc(-c4cccnc4)cc3)[C@@H]2C1	-1.29
Cc1cccc(-c2ccc([C@@H]3[C@H](CO)N4CCCCN(C(=O)c5ccncc5)C[C@@H]34)cc2)c1	-11.9*
COc1ccccc1C#Cc1ccc([C@H]2[C@H]3CN(CCC(F)(F)F)CCCCN3[C@H]2CO)cc1	-7.19*
COCCN(C[C@H]1N[C@H](CO)[C@H]1c1ccc(-c2ccc(F)cc2)cc1)C(C)=O	4.65
Cc1ccccc1-c1ccc([C@@H]2[C@@H](CO)N3CCCCN(S(C)(=O)=O)C[C@@H]23)cc1	-17.9*
SMILES	IDE exosite inh
COc1ccc(NC(=O)N2C[C@@H](O)COC[C@@H]3O[C@@H](CC(=O)N4CCCCC4)CC[C@H]32)cc1	1.66
CC(C)CC#Cc1ccc([C@H]2[C@@H](CO)N3C(=O)CN(C(=O)c4ccccn4)C[C@@H]23)cc1	0.0233
CN(C)CC(=O)N1CCCCN2[C@H](C1)[C@@H](c1ccc(-c3cccc(C(=O)N(C)C)c3)cc1)[C@@H]2CO	4.51
COCC(=O)N(C)C[C@H]1[C@H](c2ccc(-c3ccccc3)cc2)[C@H](CO)N1C(C)=O	2.39
COCCN(C[C@H]1N[C@H](CO)[C@@H]1c1ccc(-c2ccc(F)cc2)cc1)C(C)=O	1.5
Cc1ccccc1-c1ccc([C@H]2[C@H]3CN(S(=O)(=O)Cc4ccccc4)CCCCN3[C@H]2CO)cc1	1.74
